Most compounds without a hit are left out; they make up all but 3.5% or so of the library.
MITF primary – human MITF inhibition, primary screen. AID 1259374. inhibition, % at 2.6 µM. 0.91% of 650,000 active. AlphaScreen MITF homodimerization, bead proximity signal; in the data active = inhibition above about 50%;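 also: 0% = vehicle wells with protein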
GPR151 ag – human GPR151 activation; AID 1508602; activation, % at 11.2 µM; Q8TDV0; PathHunter beta-arrestin GPR151 cells, luminescence; 1% of 650,000 active; in the data active = activation above about 4.9%;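 also: 0% = median of compound wells and 100% = cells with positive control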
Target sequence (Q8TDV0 whole entry, looked up): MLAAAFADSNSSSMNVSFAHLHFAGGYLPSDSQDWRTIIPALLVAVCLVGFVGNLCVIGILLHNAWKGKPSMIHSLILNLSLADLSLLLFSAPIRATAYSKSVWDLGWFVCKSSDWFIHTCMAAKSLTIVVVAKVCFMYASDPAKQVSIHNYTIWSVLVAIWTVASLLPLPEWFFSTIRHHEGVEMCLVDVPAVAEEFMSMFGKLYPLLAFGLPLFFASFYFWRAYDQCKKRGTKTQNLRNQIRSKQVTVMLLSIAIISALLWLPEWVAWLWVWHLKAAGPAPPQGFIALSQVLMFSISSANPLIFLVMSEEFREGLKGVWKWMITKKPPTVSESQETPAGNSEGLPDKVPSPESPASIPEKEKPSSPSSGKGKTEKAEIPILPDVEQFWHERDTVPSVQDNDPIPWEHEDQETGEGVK
TEAD-YAP block – TEAD-YAP interaction inhibition. HEK-TIYL cells, TEAD-Gal4/YAP UAS-luciferase luminescence. inhibition, % at 9.12 µM. 1.4% of 640,000 active. AID 1259422; in the data active = inhibition above about 32%;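 also: 0% = median of test compound wells and 100% = reference inhibitor wells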
FBW7 act – activators of human E3 ligase FBW7. Q969H0. AlphaScreen FBW7–phospho-cyclin E peptide binding, activator screen. normalized activity (activation), % at 26.1 µM. 0.13% of 650,000 active. AID 1259310; in the data active = normalized activity above about 1.9%;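 also: purified mutant Fbw7 with reduced substrate affinity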
GPR151 conf act – confirmation of human GPR151 activators; shares compounds with GPR151 ag; activation, % at 11.2 µM; GPR151 PathHunter beta-arrestin cells, luminescence, 90 min; % of EA-reagent control over plate median; 6,700 tested, under 10 active;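 active = mean percent activation across replicates above the confirmation screen cutoff of 4.91%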
GPR119 counter – counter-screen for GPR151 activators: effect on human GPR119 | AID 1508611 | activation, % at 11.2 µM | shares compounds with GPR151 ag | GPR119 PathHunter beta-arrestin cells, luminescence, 90 min; 0 = compound-well median, 100 = enzyme-acceptor control | 0.3% of 6,700 active;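 active = mean percent activation in the counterscreen above 29.09%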;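 also: counterscreen on off-target GPR119 to flag nonselective hits from the GPR151 activator screen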
* marks the source's active call; other numbers are inactive results; / = not tested or not shown.

SMILES	MITF primary	GPR151 ag	TEAD-YAP block	FBW7 act	GPR151 conf act	GPR119 counter
CCOc1ccc(-c2cc(=O)c3cc(NC(=O)c4ccccc4Br)ccc3o2)cc1	-2	5.1*	-39	0	-1	-11
CCC(=O)Nc1nnc(SCC(=O)Nc2cccc(Cl)c2)s1	14	8.8*	1	1	-1	-11
Cc1nc(SCc2ccccc2)n[nH]1	-3	1	3	0	/	/
N=C1C(c2nc3ccccc3[nH]2)=C(O)CN1c1ccc(F)cc1	3	1	-18	0	/	/
CCn1c(C(=O)O)c(CNC2CCCC2)c2ccc(C)cc21	6	8.4*	-2	0	0	4
COc1cccc(/C=C2\SC(N3CCCC3)=NC2=O)c1OC	6	0	8	0	/	/
COc1ccc(NC(=O)CSc2nc3ccc(N)cc3s2)cc1	10	0	-24	0	/	/
O=C1c2cccc([N+](=O)[O-])c2C(=O)N1Cc1ccco1	14	5.2*	7	0	-1	-12
COCC(=O)NC1CCN(C(=S)Nc2ccc(Cl)cc2)CC1	3	7.4*	0	0	1	8
COCCn1c(NC(=O)Nc2ccc(Cl)c(Cl)c2)c2ccccc2nc1=O	-17	-2	2	0	/	/
O=C(CN(CCc1ccccc1)S(=O)(=O)c1cc(Cl)ccc1Cl)N1CCCC1	21	18*	-3	0	0	-13
CCOc1ccc2nc(SCC(=O)Nc3ccc4c(c3)OCCO4)c(C#N)cc2c1	5	6.4*	5	0	0	-10
COc1ccc(C(=O)NC(C)(C)CC(C)(C)C)cc1[N+](=O)[O-]	11	6.6*	-10	0	0	0
N#Cc1cccc(-c2ccnc(Nc3ccc(S(N)(=O)=O)cc3)n2)c1	1	1	-4	0	/	/
OCCC1CN(Cc2cn[nH]c2-c2ccc(F)cc2)CCN1Cc1ccsc1 (stereo unspecified)	2	2	-6	0	/	/
COc1cccc2sc(NC(=O)CSc3ccccc3)nc12	11	1	4	0	/	/
O=C(COc1ccc(Br)cc1)Nc1ccccc1C(=O)O	-8	0	-37	0	/	/
CCOCCCNC(=O)C(NC(=O)c1ccc(=O)[nH]c1)c1ccccc1 (stereo unspecified)	3	5.0*	-6	0	1	16
COc1ccccc1CNS(=O)(=O)c1ccc(F)cc1	7	1	14	0	/	/
C#CCOC(=O)CCCNc1ccc([N+](=O)[O-])cc1[N+](=O)[O-]	15	5.6*	1	0	-1	7
CCOC(=O)c1c(NC(=O)c2cccs2)sc(C(=O)Nc2ccc(OC)cc2OC)c1C	-1	5.2*	-4	0	1	4
Fc1cccc(CN2CCC(N3CCCCC3)CC2)c1	-8	-1	4	0	/	/
COc1cc2c(cc1OC)C(COc1ccc(F)cc1)NCC2 (stereo unspecified)	1	7.1*	6	0	0	1
CC1(C)Cc2ccccc2/C(=C/C(=O)C(=O)NCc2ccccc2)N1	-21	6.6*	2	0	0	0
COc1cc(NC(=O)Cc2ccc(F)cc2)c(OC)cc1Cl	2	5.0*	-5	1	0	-5
SMILES	MITF primary	GPR151 ag	TEAD-YAP block	FBW7 act	GPR151 conf act	GPR119 counter
Cc1cc(O)ccc1NC(=O)c1ccccc1	-8	-1	3	0	/	/
COc1cc2sc(=NC(=O)C3COc4ccccc4O3)n(C)c2cc1OC (stereo unspecified)	8	6.6*	6	0	-1	4
Cc1ccc(NC(=O)C2CCN(S(=O)(=O)c3ccc4c(c3)oc(=O)n4C)CC2)c(C)c1	-4	1	-43	0	/	/
Cc1ccc(C2CC(C(F)(F)F)n3nc(C(=O)Nc4cccc(C)c4C)cc3N2)cc1 (stereo unspecified)	4	0	9	0	/	/
O=[N+]([O-])c1c(Nc2cccnc2Cl)ccc2nonc12	12	-1	-11	0	/	/
CN(C)CC(C)(O)c1ccc2c(c1)CN(C/C=C/c1ccco1)CCO2 (stereo unspecified)	-5	0	1	0	/	/
COc1ccc(C(=O)Oc2coc(CSc3nnc(NC(C)=O)s3)cc2=O)cc1	-8	13*	-3	0	1	6
CCCC(=O)Nc1ccc(NC(=S)NC(=O)c2ccc(OC)cc2)cc1	8	-2	-11	0	/	/
COc1ccc(NC2CCS(=O)(=O)C2)cc1 (stereo unspecified)	-5	0	-1	0	/	/
CC1CC(=O)N(CC(=O)NCc2ccc(F)cc2)c2ccccc2S1 (stereo unspecified)	23	-1	2	1	/	/
CC1=NN(c2ccc(C)cc2)C(=O)C1	13	-1	3	-1	/	/
N#CCCN1CCN(c2ccc(F)cc2[N+](=O)[O-])CC1	13	5.3*	9	0	3	-11
Clc1ccc(OCCn2cncn2)cc1	-18	6.4*	-5	0	-1	-7
NC(=O)CCC/C=C\C[C@@H]1[C@@H](/C=C/[C@@H](O)CCc2ccccc2)[C@H](O)C[C@@H]1O	-2	7.0*	/	/	1	3
O=C(Nc1ccccc1F)C1CCCN(c2nnc(N3CCCC3=O)s2)C1 (stereo unspecified)	9	5.0*	3	0	-1	-9
CC(=O)c1ccccc1C(=O)N1CCC(CO)(CCOc2ccccc2)CC1	16	1	-9	0	/	/
C/C(CC(=O)Nc1ccc2c(c1)OCCO2)=N\NC(=O)C(=O)Nc1ccc(C)cc1	1	7.0*	-5	0	0	5
COC(=O)c1ccccc1N=C/C(C(=O)C(F)(F)F)=C(\O)c1cccs1	5	-1	-16	0	/	/
CCN(c1ccccc1)S(=O)(=O)c1ccc(F)c(C(=O)Nc2ccc(OC)cc2)c1	14	8.7*	5	0	-2	-15
C=CCC(O)(CC=C)CNC(=O)CCc1nnc(CCc2c[nH]c3ccccc23)o1	8	3	4	0	/	/
CCN(CC)S(=O)(=O)c1ccc2c(c1)c(=O)c(C(=O)N(C)CCC#N)cn2C	7	6.1*	-18	0	0	-3
COc1cccc2cc(-c3csc(NC(=O)CCC(=O)N4CCC(C(N)=O)CC4)n3)c(=O)oc12	-8	5.2*	-21	0	0	10
COc1cc(C(=O)NNC(=O)CCN2CCCCC2)cc(OC)c1OC	-16	4.9*	9	0	-1	-14
COc1ccc(N2CCN(c3ccc(NC(=O)c4ccc(OC)c(OC)c4)cc3C#N)CC2)cc1	7	2	-1	0	/	/
CCN1C(=O)/C(=C\c2ccc(C)s2)SC1=S	9	0	-10	0	/	/

Source: PubChem BioAssay (The Scripps Research Institute Molecular Screening Center)
